Where “and” joins values, the source holds several entries; their conditions need not be identical. Equal entries are not always repeated.
tested on: HL-1; test: cardiomyocyte survival under oxidative or metabolic stress – cell-based, panel, H9c2 and HL-1, ATP luminescence, set 2, SAR follow-up (AID 651871); details: H9c2/HL-1 cardiomyocytes, 2-deoxyglucose stress, with 2-deoxyglucose, run 5, at 79 µM (top of the series);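 further: cells exposed to stressor for 2 h before ATP readout; reference of the scale not given here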

Compound | activity (protection/inhibition)
CCOC(=O)c1cccc(NC(=O)CNC(=O)c2cc(-c3cc(OC)c(OC)c(OC)c3)nc3ccccc23)c1 | 51.1%
COc1ccc2nc(-c3cc(OC)c(OC)c(OC)c3)cc(C(=O)NCC(=O)Nc3ccc(C(C)=O)cc3)c2c1 | 55.8%
COc1ccc2c(c1OC)C(=O)N1c3ccccc3C(=O)N(Cc3cccc(Cl)c3Cl)C21 (stereo not drawn) | 43.8% and -9.92%

Reference: PubChem BioAssay AID651871 (Sanford-Burnham Center for Chemical Genomics, 2012)
